Source: PubChem BioAssay (several laboratories)
This is a sample that favours compounds with a hit; in the whole collection about 32% have one here.
CYP2C9 act: increases human cytochrome P450 2C9 activity. P11712. recombinant CYP2C9, luciferin-H conversion, luminescence; stronger effect = higher value; factor 1 = untreated enzyme, 0 = blocked. activation factor at 5 µM. actives 1.4% (n = 96,000). AID 1024;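 active = activation factor of 2 or more for CYP2C9 at a 5 µM dose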;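 also: 0 = sulfaphenazole-blocked wells and 1 = vehicle-only wells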
Target sequence (P11712 whole entry, looked up): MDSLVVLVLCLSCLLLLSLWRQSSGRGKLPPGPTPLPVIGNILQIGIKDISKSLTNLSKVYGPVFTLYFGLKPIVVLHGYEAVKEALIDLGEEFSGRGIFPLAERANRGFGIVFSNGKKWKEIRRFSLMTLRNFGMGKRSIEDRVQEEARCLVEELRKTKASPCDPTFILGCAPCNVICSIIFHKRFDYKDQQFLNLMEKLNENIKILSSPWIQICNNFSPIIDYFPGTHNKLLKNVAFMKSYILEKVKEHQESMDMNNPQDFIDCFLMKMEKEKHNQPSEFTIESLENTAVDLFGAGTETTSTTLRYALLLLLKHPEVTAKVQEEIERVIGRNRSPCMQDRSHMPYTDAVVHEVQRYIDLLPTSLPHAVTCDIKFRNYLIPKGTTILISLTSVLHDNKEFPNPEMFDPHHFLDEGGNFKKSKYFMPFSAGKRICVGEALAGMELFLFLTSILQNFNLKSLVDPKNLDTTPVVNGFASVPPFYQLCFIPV
PostGolgi ctrl: growth of the yeast control strain, post-Golgi counter-screen. inhibition, % at 10 µM. AID 738. efflux-deficient yeast background strain, growth absorbance A615, 16 h. actives 5% (n = 98,000)
CYP2C9 inh: inhibitors of human CYP2C9 | actives 20% (n = 96,000) | P11712 | CYP2C9 Supersomes, luciferin-H conversion, luminescence | AID 777 | inhibition, % at 5 µM;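 active = blocking of liver enzyme CYP2C9 beyond about 50% at 5 µM, limit read from the data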
CYP2C19 inh: inhibitors of human CYP2C19. CYP2C19 Supersomes, luciferin-H EGE luminescence, 30 min. actives 21% (n = 96,000). inhibition, % at 5 µM. AID 778. P33261;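 active = CYP2C19 inhibition above a set limit at 5 µM in the primary screen, cut at about 50% in these data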;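 also: plate controls were negative control wells for no effect and 2.5 mM tranylcypromine positive control for full effect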
PostGolgi yeast: growth inhibition of a yeast mutant, post-Golgi transport screen; post-Golgi transport phenotypic cell assay; inhibition, % at 10 µM; actives 0.9% (n = 98,000);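 also: yeast cells grown in 1536-well plates; yeast grown about 18 h at 30C before absorbance read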
CYP2C19 activ: cytochrome P450 2C19 (human) activation; P33261; recombinant CYP2C19, luciferin-H EGE luminescence; stronger effect = higher value; 0 = fully inhibited enzyme, 1 = untreated enzyme; activation factor at 5 µM; 96,000 tested, under 10 active;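 active = activation factor of at least 2 at 5 µM in the primary screen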;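 also: 0 = wells with 2.5 mM tranylcypromine and 1 = vehicle-only wells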
Active calls of the source: *; . = not tested or not shown. Rule as the data show it, unless noted: active = inhibition above about 30%; inactive = the rest.

SMILES	CYP2C9 act	PostGolgi ctrl	CYP2C9 inh	CYP2C19 inh	PostGolgi yeast	CYP2C19 activ
O=C(COc1ccccc1)Nc1nn[nH]n1	0.9	6.0	7.0	-3.3	7.0	1
CC(=O)Nc1ccc(S(=O)(=O)NCc2ccc(C(=O)NC(C)c3ccccc3)cc2)cc1 (centres undefined)	0.1	-0.7	90.8*	26.5	-7.5	0.7
O=C(CCc1ccc(S(=O)(=O)NCCc2ccccc2)cc1)NCc1ccc2c(c1)OCO2	0.2	12.8	82.7*	82.3*	-2.8	0.2
Cc1nc2ccc(C(=O)OCc3ccccc3Br)cc2nc1C	1.3	11.1	-31.9	15.5	-0.5	0.8
COc1ccc(NC(=O)Cn2cccc2)cc1Cl	1	-7.0	1.5	27.8	-1.0	0.7
Cc1ccc(S(=O)(=O)N/N=C\c2cn(-c3ccccc3)nc2-c2ccccc2)cc1	0.3	4.4	66.8*	27.7	-0.8	0.7
Fc1cc(F)c(F)c(SCCc2ccncc2)c1F	0.3	9.9	74.1*	81.2*	4.8	0.2
CCSc1nc2c(sc3ccccc32)c(=O)n1C(C)C	1.2	12.1	-23.3	-12.4	-8.2	1.1
Cc1cccc(NC(=S)N2CCC(N(C)CC3CCCO3)CC2)c1C (centres undefined)	1.1	32.2*	-9.3	-15.7	-16.2	1.2
Cc1nc(SCn2nnc3ccccc3c2=O)c2c(C)c(C)sc2n1	0.8	.	24.9	26.3	.	0.7
CC(=O)C1=C(C)NC(SCC(=O)c2ccc(Cl)c(Cl)c2)=C(C#N)C1c1ccco1 (centres undefined)	0.1	.	92.9*	77.4*	.	0.2
CC(NCc1ccco1)C(=O)N1CCc2ccccc2C1 (centres undefined)	0.9	-1.9	9.6	49.9	-2.1	0.5
CCCC(=O)NCCCc1nc2ccccc2n1C(C)C	1.4	4.7	-41.2	7.1	2.8	0.9
Cc1cc2c(cc(C(=O)N3CCC(C(=O)N4CCCC4)CC3)n2Cc2c(F)cccc2Cl)o1	0.2	5.3	78.2*	96.1*	-11.8	0
O=C(CCOc1ccccc1)Nc1ccccc1	0.9	9.6	13.6	61.6*	-1.9	0.4
CC(C)OC(=O)NCN1C(=O)C2C3C=CC(C3)C2C1=O (centres undefined)	1	2.4	-4.9	-1.8	5.9	1
COc1ccc(Cn2nnnc2C(c2cccs2)N2CCSCC2)cc1 (centres undefined)	0.4	12.9	58.6*	82.6*	16.4	0.2
COCc1nnc(SCC(=O)NC(C)c2ccccc2)n1-c1ccccc1 (centres undefined)	0.4	-7.2	55.2*	59.4*	-18.5	0.4
Cc1cc2nc(N)sc2cc1[N+](=O)[O-]	1	9.2	0.8	-3.4	-10.0	1
COc1cccc(/C=N/NC(=O)CSc2nnc(C)n2-c2ccccc2)c1O	1.1	-5.4	-5.2	-4.6	0.5	1
COc1ccc(C2C(C(N)=O)=C(C)Nc3nc(-c4ccccc4)nn32)cc1OC (centres undefined)	0.9	0.6	7.0	34.2	2.1	0.7
COCCn1cnnc1SCC(=O)c1ccc(S(=O)(=O)N2CCCC2)cc1	0.5	-0.6	48.6	56.9*	-2.4	0.4
CCOC(=O)c1cc2sccc2n1CC(=O)Nc1ccc(OC)cc1OC	0.3	11.9	68.4*	99.1*	-1.6	0
Cc1ccc(N(CC(=O)N2CCn3c2nc2ccccc23)S(=O)(=O)c2c(C)n[nH]c2C)cc1	0.4	1.5	63.8*	24.7	6.8	0.8
CCOC(=O)C(C#N)C(Cc1ccccc1)c1ccco1 (centres undefined)	0.3	5.2	69.8*	91.8*	-3.7	0.1
SMILES	CYP2C9 act	PostGolgi ctrl	CYP2C9 inh	CYP2C19 inh	PostGolgi yeast	CYP2C19 activ
CN(C)S(=O)(=O)c1cccc(C(=O)NCCc2ccccc2)c1	1	-6.1	-4.1	4.2	-6.8	1
COc1cc(C(=O)NCCC(C)C)c([N+](=O)[O-])cc1OC	1.1	1.8	-14.4	-0.3	-4.4	1
N#Cc1ccc(NC(=O)c2sc3cc(C(F)(F)F)cnc3c2-c2cccs2)cc1	0.4	-4.5	61.5*	-9.6	-6.8	1.1
CCn1ncc(C2=NOC(C(=O)NCc3ccc(OC)cc3)C2)c1C (centres undefined)	0.9	12.5	7.6	-3.7	16.6	1
COc1cccc(NC(=O)Cc2nnc(SCC(=O)NC(C)c3ccccc3)n2C)c1 (centres undefined)	1	3.3	1.9	2.2	-1.7	1
O=C(NCc1cccs1)N[C@@H](Cc1ccccc1)C(=O)O	0.9	7.4	5.5	8.1	-2.2	0.9
Cc1cc(/C=N/n2cnnc2)c(C)n1-c1ccc(C(=O)O)cc1	0.9	2.9	6.8	-2.2	-0.5	1
CCc1cccc(NC(=O)CSCc2cc(=O)[nH][nH]2)c1	0.9	7.2	5.1	74.9*	3.3	0.3
COc1ccc(CCNC(=O)Cn2c(=O)cnc3ccccc32)cc1	0.9	1.4	7.3	39.0	2.9	0.6
CC(=O)Nc1ccc(NC(=O)CSc2nnc(-c3ccccc3)n2Cc2ccc3c(c2)OCO3)cc1	0.7	3.3	29.9	24.6	2.4	0.8
Cc1cccc(C)c1Oc1nc(-c2ccccc2)ncc1S(=O)(=O)c1ccccc1	0.2	8.8	84.8*	32.2	0.5	0.7
CCOC(=O)c1sc(NC(=O)C2C3C=CC(C3)C2C(=O)O)nc1C (centres undefined)	0.6	4.4	44.4	4.7	-5.8	1
Cc1nn(CC2CCCCC2)c(N)c1-c1ccccc1	0.1	3.7	91.7*	98.3*	11.6	0
CN(C)S(=O)(=O)c1cccc(C(=O)N2CCc3ccccc32)c1	0.8	2.0	17.2	16.7	-0.5	0.8
CCN1C(=S)SC(=O)C1=C1C=C(C)N(Cc2ccco2)C(C)=C1	1	37.8*	4.9	26.4	-9.0	0.7
COc1ccc(C(C)NC(=O)c2ccoc2C)cc1OC (centres undefined)	0.9	2.3	7.7	20.0	-3.8	0.8
CCOC(=O)N1CCN(C(=O)c2ccccc2Oc2ccccc2)CC1	0.1	2.8	94.4*	42.4	-0.3	0.6
CC1CCCCC1NC(=O)C1CCN(S(=O)(=O)c2cccc3nsnc23)CC1 (centres undefined)	1.8	2.8	-76.0	-25.0	11.4	1.3
CCOc1ccccc1NC(=O)c1cccc(NC(=O)CC(c2ccccc2)c2ccccc2)c1	0.5	11.3	50.8*	71.1*	-4.7	0.3
CCOC(=O)c1c(NC(=O)CN2CCOCC2)sc2c1CC(C)(C)OC2	0.3	8.3	73.7*	49.6	-4.9	0.5
Cc1cc(=O)oc(C)c1C(=O)NCC1COc2ccccc2O1 (centres undefined)	0.5	8.2	54.7*	17.3	-8.6	0.8
C=CCn1c(O)c(N=NC(=O)CNC(=O)/C=C/c2ccco2)c2ccccc21	0.3	0.2	70.6*	48.9	2.4	0.5
Cc1ccc(NC(=S)NNC(=O)c2nn(C)cc2Cl)cc1	0.9	7.0	8.9	40.8	15.2	0.6
Cn1c(N2CCOCC2)nc(-c2ccccc2)c1-c1ccccc1	2*	10.6	-98.0	6.2	-2.2	0.9
CC(CN(C)Cc1ccccc1)OC(=O)C1COc2ccccc2O1 (centres undefined)	1.1	0.3	-9.8	6.3	1.7	0.9
COCCn1cc(C(=O)N2CCC(C)CC2)c2c3ccccc3n(C)c2c1=O	1	21.8	3.5	-6.7	9.5	1.1
CCOC(=O)c1c(C)c(C(=O)NCCN2CCOCC2)c(C)n1CC	1.3	0.6	-27.2	-1.1	2.8	1
COc1ccc(OC)c(S(=O)(=O)NCCO)c1	1.1	15.3	-6.7	-8.4	0.0	1.1
